# A selection: hits, their analogues and other compounds. The true share with any hit is near 13%.
# CHOP inh: inhibitors of CHOP induction in ER stress response; inhibition, % at 10 µM; CHO-K1 CHOP-promoter luciferase, tunicamycin-induced, 15-18 h; 220,000 compounds, 3.8% hits; AID 2732;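 active means compounds that reduced the stress-induced luciferase reporter signal by more than about 70% of percent inhibition, limit read from the data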;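 further: 0% = tunicamycin plus vehicle and 100% = wells without tunicamycin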
# RAM inhibit: blocks the yeast RAM network; S. cerevisiae dse1pr::URA3 reporter, 5-FOA growth OD615, 2 d; analog-sensitive cbk1-as2 kinase mutant strain; inhibition, % at 50 µM; 190,000 compounds, 1.8% hits;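 active means inhibition above a set limit, 3 SD over mean compound inhibition, cut at about 8.4% in these data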;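 further: 0% = DMSO-only wells with no growth and 100% = 10 µM 1-NA-PP1 full growth; inhibition rescues growth on 5-FOA so higher OD means more RAM inhibition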
# WT yeast gro inh: growth inhibition of WT yeast, mitochondrial fusion screen; mitochondrial fusion phenotypic screen, WT strain; inhibition, % at 10 µM; 190,000 compounds, 2.1% hits; in the data active means inhibition above about 58%; tested in S. cerevisiae
# Lmaj promast: reduces viability of Leishmania major promastigotes | resazurin fluorescence viability | inhibition, % at 10 µM | 200,000 compounds, 9% hits | AID 1063; in the data active means inhibition above about 50%;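 further: promastigotes grown with compound for 44 hours at 28 °C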
# * hit, by the source's call; / = no result given.
SMILES,CHOP inh,RAM inhibit,WT yeast gro inh,Lmaj promast
Cc1ccc(/C=C/C(=O)Nc2sc(C)c(C)c2C(=O)OC(C)C)o1,29,7,-6,51*
Cc1ccc(NCCCCO)cc1C,-3,0,-3,5
Cc1ccc(CNc2nc(-c3cccs3)nc3ccccc23)cc1,62,2,76*,76*
CCS(=O)(=O)N1Cc2ccccc2CC1C(=O)Nc1nc2ccc(C)cc2s1 (centres undefined),64,0,43,92*
Oc1cccc(/C=N/Nc2cc(N3CCCC3)nc(N3CCCC3)n2)c1,79*,0,37,97*
CCN(CC)S(=O)(=O)c1ccc(OC)c(NC(=S)Nc2cccc(C)c2)c1,31,3,-45,98*
CC(=O)C1=C(c2ccccc2)NC(=O)NC1c1ccccc1OCC(=O)Nc1ccccc1 (centres undefined),72*,6,13,0
O=C(N/C(=C\c1ccc(Cl)cc1)C(=O)N1CCOCC1)c1ccc([N+](=O)[O-])cc1,-5,-1,13,12
COc1ccccc1CN1CCN(C(=O)c2ccncc2)CC1,2,-1,-3,-3
Cc1ccccc1NC(=O)c1ccc(-c2ccc(Cl)cc2Cl)o1,60,6,57,39
N=C1S/C(=C\c2ccc(-c3cccc(Cl)c3)o2)C(=O)N1c1nccs1,59,3,-4,99*
COc1ccccc1NC(=O)COC(=O)c1ccc([N+](=O)[O-])s1,20,3,95*,9
Clc1ccc(C2=Nn3c(nnc3-c3n[nH]c4c3CCC4)SC2)cc1,/,2,29,58*
Cc1sc(Cc2nc(O)cs2)nc1-c1ccccc1,-16,4,2,7
CN1CCN(C=Nc2nc3ccccc3nc2N2CCCC2)CC1,2,2,-5,11
Cc1cccc(N(CC(=O)O)CC(=O)O)c1,22,1,-8,3
CCOC(=O)c1sc(NC(=O)CCCCCN2C(=O)c3cccc4cccc(c34)C2=O)nc1C,72*,2,19,0
CCNC(=O)NC(=O)COC(=O)CCc1nc(=O)c2ccccc2n1C,-3,3,-12,-3
COc1cc(NC(=O)C/C(C)=N/NC(=O)C(=O)NCCO)c(OC)cc1Cl,15,/,/,/
COc1cc(OC)c2c(c1)C(=O)c1cc(OC)cc(OC)c1C2=O,2,3,87*,-3
O=C(C1CCN(S(=O)(=O)N2CCOCC2)CC1)N1CCN(c2ccc(F)cc2)CC1,20,0,-4,-4
O=C(O)CCC(=O)N1CCN(c2ccc(C(=O)c3ccc(F)cc3)cc2)CC1,10,0,-3,-3
O=C(c1ccco1)N1CCN(CCCCOc2ccc(F)cc2)CC1,19,0,-9,91*
Cc1cc(C)c(COc2ccc(/C=N/n3c(C)n[nH]c3=S)cc2)c(C)c1,-12,2,91*,2
COCC(C)n1c(SCC(=O)NC(=O)Nc2ccc3c(c2)OCCO3)nc2ccccc2c1=O (centres undefined),42,4,16,85*
SMILES,CHOP inh,RAM inhibit,WT yeast gro inh,Lmaj promast
CSC(N)=NCCC[C@H](N)C(=O)O,3,/,/,/
O=C(Cc1ccccc1)NNC(=O)Cc1ccccc1,10,0,-16,-1
CCOc1ccc(OCC)c(S(=O)(=O)n2cc(C)nc2CC)c1,10,1,8,99*
O=Cc1cc2ccccc2nc1SCc1ccc(Cl)cc1,56,7,19,97*
COc1ccccc1N(Cc1ccccc1)S(=O)(=O)c1cccc(C(=O)O)c1,-5,1,-4,-6
COc1ccc(/C=C/c2nnc(NC(=O)COc3ccc(C)cc3)s2)cc1,-2,2,-3,-1
CCOC(=O)c1cc2c(ccn2C)n1CC(=O)N1CCN(c2ccc(F)cc2)CC1,-13,0,-4,-4
CCc1cccc(CC)c1NC(=S)NCCc1c(C)[nH]c2ccccc12,41,6,68*,38
CN(C(=O)COC(=O)c1ccc(=O)n(Cc2ccccc2)n1)c1ccccc1,0,1,-5,-1
Fc1ccc(N2CCN(C(c3cccs3)c3nnnn3CCc3ccccc3)CC2)cc1 (centres undefined),44,3,10,71*
CC1CCCC(C)N1C(=O)COc1ccc(C(=O)N/N=C/c2ccc(C(=O)O)cc2)cc1 (centres undefined),14,4,6,-10
CC1CN(CC(O)COc2ccc(C(C)C)cc2)CC(C)O1 (centres undefined),2,0,19,92*
COc1cccc(CN2CCN(Cc3ccc4c(c3)OCCO4)CC2CCO)c1 (centres undefined),7,2,-12,70*
COc1ccc(OC)c(-c2c3cc(O)c(=O)cc-3oc3cc(O)c(O)cc23)c1,-1,7,58*,-9
O=S(=O)(c1ccc(OCC(O)CN2CCC(Cc3ccccc3)CC2)cc1)N1CCOCC1 (centres undefined),26,2,5,100*
CC(C)CCN1CCN(Cc2nc(-c3ccccc3)cs2)CC1CCO (centres undefined),-12,0,6,85*
O=C1C2C(C(=O)N1/N=C/c1ccc(N3CCCCC3)o1)C1C=CC2C12CC2 (centres undefined),2,-1,7,-5
O=C(NC1CCCC1)C(c1ccc(F)cc1)N(Cc1ccccc1Cl)C(=O)CCl (centres undefined),108*,1,-6,98*
Cc1cnc(C(=O)Nc2cccc(S(=O)(=O)N(C)C)c2)cn1,2,1,6,-7
COC(=O)c1ccccc1S(=O)(=O)N(CCCN1CCOCC1)Cc1cccs1,-9,1,0,15
CCOc1ccc(CNc2ccc(N3CCCC3)cc2)cc1,-41,2,0,100*
O=C1[C@H]2C(c3ccccc3)=NN(c3ccccc3)[C@H]2C(=O)N1c1ccccc1,59,6,16,0
CCn1c(C(=O)N2CCc3ccccc3C2)cc2oc3ccccc3c21,51,6,78*,-5
Cc1ccc(Cl)c2c1=NC(=O)C=2c1[nH]c(=S)[nH]c1O,44,3,-7,-6
O=C1N=C(N2CCCC2C(=O)O)S/C1=C\c1ccco1 (centres undefined),-3,1,4,-4
SMILES,CHOP inh,RAM inhibit,WT yeast gro inh,Lmaj promast
S=C(NNc1ccnc2cc(Cl)ccc12)Nc1ccccc1Cl,96*,2,42,42
O=C(CCC(=O)Nc1ccc(Cl)cc1Cl)N/N=C/c1ccc([N+](=O)[O-])o1,-40,0,-9,101*
Cc1cccc(NC(=O)NC(C)C(c2ccccc2)N2CCN(C)CC2)c1 (centres undefined),9,1,14,1
O=C(/C=C/c1cccc([N+](=O)[O-])c1)N1CCOCC1,16,2,9,38
CCOC(=O)c1ccc(NC(=S)N(CCCN2CCCC(C)C2)Cc2ccco2)cc1 (centres undefined),13,-1,15,99*
N#CC1=C(N)N=C(SCc2cccc3ccccc23)C(C(N)=O)C12CCCCC2 (centres undefined),12,2,39,100*
Cc1ccc(C2NC(c3ccc(C)cc3)C(C)C(=NO)C2C)cc1 (centres undefined),84*,0,83*,8
Cc1ccc2nc(-c3ccc(NC(=O)CCS(=O)(=O)c4ccccc4)cc3)sc2c1,82*,6,-12,0
CC1Cc2ccccc2N1S(=O)(=O)c1cnc[nH]1 (centres undefined),-6,1,-1,-7
CC(C)(C)c1ccc(C(=O)Nc2ccccc2NC(=O)c2ccco2)cc1,72*,4,20,18
OC(CN1CCCCC1)CN1CCCCC1,-18,1,-7,2

# Source: PubChem BioAssay
